Data reported in PubChem BioAssay (Tox21).
Inconclusive results are not listed. Calls of active or inactive are those of the source. Unless noted, calls come from the whole dose curve; as a rule, active = well fitted curve in the direction sought with a large enough effect in the repeat runs; inconclusive = weak or mixed curves; inactive = no such curve, though single readings can be large; an effect the other way counts as inactive or inconclusive.

What was measured:
[1] = qHTS assay to test for compound auto fluorescence at 535 nm (green) in HEK293 cells (AID 720680)
[2] = qHTS assay to test for compound auto fluorescence at 460 nm (blue) in HEK293 cell free culture (AID 720681)
Summary of the method: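 Test compounds were pinned into cell-free culture medium (DMEM with 10% FBS) and fluorescence was read directly at Ex/Em 405/460 nm. Signals were expressed as fluorescence equivalents of triamterene, with DMSO vehicle as control.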

[3] = qHTS assay to test for compound auto fluorescence at 535 nm (green) in HEK293 cell free culture (AID 720682)
Summary of the method: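 Green-label autofluorescence (485 nm excitation, 535 nm emission) measured on compound added to cell-free culture medium (DMEM, 10% FBS). Output is expressed relative to fluorescein.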

[4] = qHTS assay to test for compound auto fluorescence at 590 nm (red) in HEK293 cell free culture (AID 720683)
Summary of the method: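 Tox21 10K library compounds were pinned into cell-free DMEM with 10% FBS and fluorescence was read at excitation 540 nm. Activity is expressed as Rose Bengal sodium equivalency.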

[5] = qHTS assay to test for compound auto fluorescence at 590 nm (red) in HepG2 cell free culture (AID 720684)
Summary of the method: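 Red fluorescence (540 nm excitation, 590 nm emission) was measured after compound transfer into cell-free MEM supplemented with 10% FBS. Values are equivalencies against Rose Bengal sodium.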

[6] = qHTS assay to test for compound auto fluorescence at 460 nm (blue) in HepG2 cell free culture (AID 720685)
Summary of the method: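 Compound (23 nL) or DMSO pinned into cell-free MEM with 10% FBS; blue fluorescence read at 405/460 nm excitation/emission, expressed as auto-fluorescence equivalency to triamterene.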

[7] = qHTS assay to test for compound auto fluorescence at 535 nm (green) in HepG2 cell free culture (AID 720686)
[8] = qHTS assay to test for compound auto fluorescence at 460 nm (blue) in HepG2 cells (AID 720687)
Summary of the method: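 Cells (2,000/well in MEM with 10% FBS) attached overnight at 37 C, then were exposed to compound or DMSO for 1 hr at 37 C, 5% CO2. Fluorescence read at Ex/Em 405/460 nm, expressed as triamterene-equivalent signal.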

[9] = target: Glucocorticoid receptor (Homo sapiens) (UniProt P04150); assay: qHTS assay to identify small molecule agonists of the glucocorticoid receptor (GR) signaling pathway (AID 720691; active = well fitted activation curve with a large enough effect in the signal ratio in the repeat runs, not every such curve was filed as active; the % refers to the signal ratio)
Glucocorticoid receptor (Homo sapiens), sequence (P04150 whole entry, looked up): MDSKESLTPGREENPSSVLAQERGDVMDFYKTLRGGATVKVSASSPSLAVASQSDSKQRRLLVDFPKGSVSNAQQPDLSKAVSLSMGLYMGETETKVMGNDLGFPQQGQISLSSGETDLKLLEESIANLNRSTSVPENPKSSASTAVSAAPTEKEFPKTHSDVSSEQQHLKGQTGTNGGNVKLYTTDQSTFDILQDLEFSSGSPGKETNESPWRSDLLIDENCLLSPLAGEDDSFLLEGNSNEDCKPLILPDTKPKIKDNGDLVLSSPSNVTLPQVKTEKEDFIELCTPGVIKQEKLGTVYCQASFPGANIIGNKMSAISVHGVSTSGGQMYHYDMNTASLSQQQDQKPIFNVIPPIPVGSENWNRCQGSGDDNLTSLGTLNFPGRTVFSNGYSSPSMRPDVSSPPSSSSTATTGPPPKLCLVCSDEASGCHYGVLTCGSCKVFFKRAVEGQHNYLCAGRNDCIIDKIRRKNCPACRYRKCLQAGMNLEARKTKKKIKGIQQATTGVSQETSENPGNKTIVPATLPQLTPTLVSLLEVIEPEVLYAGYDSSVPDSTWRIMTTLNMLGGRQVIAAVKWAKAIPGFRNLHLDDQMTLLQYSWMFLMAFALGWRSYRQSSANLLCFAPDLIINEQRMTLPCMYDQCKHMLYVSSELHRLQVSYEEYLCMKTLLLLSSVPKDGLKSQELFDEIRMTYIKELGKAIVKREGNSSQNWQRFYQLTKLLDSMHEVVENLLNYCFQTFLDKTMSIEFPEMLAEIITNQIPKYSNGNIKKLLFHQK
Summary of the method: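 Agonist mode in a HeLa line carrying a GRE-controlled beta-lactamase reporter. Compounds act for 18 h at 37 C before a 2 h room-temperature FRET substrate step and fluorescence reading.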

[10] = target: Glucocorticoid receptor (Homo sapiens) (UniProt P04150); assay: qHTS assay to identify small molecule antagonists of the glucocorticoid receptor (GR) signaling pathway (AID 720692; active = well fitted inhibition curve with a large enough effect in the signal ratio in the repeat runs, not every such curve was filed as active; the % refers to the signal ratio)
Summary of the method: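 Cells plated, rested 4 h at 37 C/5% CO2; compounds in DMSO pin-transferred; dexamethasone added to 5 nM final; 18 h at 37 C; B/G FRET substrate added, 2 h room temperature; fluorescence measured.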

[11] = qHTS assay to identify small molecule antagonists of the glucocorticoid receptor (GR) signaling pathway - cell viability counter screen (AID 720693); note: nearly all actives have a fitted effect of over 55% in size
[12] = qHTS assay for identifying genotoxic compounds that show differential cytotoxicity against isogenic chicken DT40 cell lines with known DNA damage response pathways - wild type cell line (AID 743012); note: nearly all actives have a fitted effect of over 60% in size
Summary of the method: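 Cells (DT40 wild type, 300/well) are treated with DMSO-dissolved compounds after a ~0.5 h pre-incubation and kept 40 h at 37 C/5% CO2. Viability is then measured by CellTiter-Glo luminescence following 30 min at room temperature.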

[13] = qHTS assay for identifying genotoxic compounds that show differential cytotoxicity against isogenic chicken DT40 cell lines with known DNA damage response pathways - Rev3 mutant cell line (AID 743014); note: nearly all actives have a fitted effect of over 55% in size
[14] = qHTS assay for identifying genotoxic compounds that show differential cytotoxicity against isogenic chicken DT40 cell lines with known DNA damage response pathways - Rad54/Ku70 mutant cell line (AID 743015); note: nearly all actives have a fitted effect of over 60% in size
[15] = qHTS assay to identify small molecule antagonists of the androgen receptor (AR) signaling pathway - cell viability counter screen (AID 743033; note: nearly all actives have a fitted effect of over 45% in size)
[16] = target: Androgen receptor (Homo sapiens) (UniProt P10275); assay: qHTS assay to identify small molecule agonists of the androgen receptor (AR) signaling pathway (AID 743036; active = well fitted activation curve with a large enough effect in the signal ratio in the repeat runs, with a control signal flat, not every such curve was filed as active; the % refers to the signal ratio)
Androgen receptor (Homo sapiens), sequence (P10275 whole entry, looked up): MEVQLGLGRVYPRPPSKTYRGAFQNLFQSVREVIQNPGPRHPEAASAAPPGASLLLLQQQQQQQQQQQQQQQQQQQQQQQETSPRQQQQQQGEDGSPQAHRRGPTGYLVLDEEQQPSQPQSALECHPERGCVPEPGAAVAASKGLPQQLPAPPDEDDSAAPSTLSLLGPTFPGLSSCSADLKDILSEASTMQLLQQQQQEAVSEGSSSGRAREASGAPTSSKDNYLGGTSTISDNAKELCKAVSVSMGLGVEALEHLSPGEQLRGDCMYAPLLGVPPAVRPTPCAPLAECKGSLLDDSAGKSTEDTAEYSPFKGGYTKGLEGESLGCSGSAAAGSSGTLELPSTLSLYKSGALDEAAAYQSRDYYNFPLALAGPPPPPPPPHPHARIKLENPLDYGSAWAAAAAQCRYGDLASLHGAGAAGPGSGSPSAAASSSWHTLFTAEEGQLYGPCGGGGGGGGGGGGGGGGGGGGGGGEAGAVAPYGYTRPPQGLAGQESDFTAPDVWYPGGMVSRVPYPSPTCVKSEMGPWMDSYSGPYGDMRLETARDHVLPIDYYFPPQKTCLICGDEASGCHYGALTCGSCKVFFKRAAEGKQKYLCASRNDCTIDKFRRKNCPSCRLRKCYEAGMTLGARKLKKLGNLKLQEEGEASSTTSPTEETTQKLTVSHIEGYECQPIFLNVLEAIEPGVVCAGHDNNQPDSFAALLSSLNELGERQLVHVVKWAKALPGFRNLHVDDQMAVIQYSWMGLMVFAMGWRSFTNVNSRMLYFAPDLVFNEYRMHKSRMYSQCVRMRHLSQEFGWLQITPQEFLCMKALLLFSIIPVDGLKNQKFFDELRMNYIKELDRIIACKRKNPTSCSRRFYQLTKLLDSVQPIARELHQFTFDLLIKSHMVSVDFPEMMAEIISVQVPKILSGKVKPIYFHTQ
Summary of the method: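 AR-UAS-bla HEK293 cells, plated 4 h before dosing, were treated with compound for 16 h at 37C. beta-Lactamase reporter read after 2 h with LiveBLAzer B/G FRET substrate at room temperature.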

[17] = target: Androgen receptor (Homo sapiens) (UniProt P10275); assay: qHTS assay to identify small molecule agonists of the androgen receptor (AR) signaling pathway using the MDA cell line (AID 743040; note: nearly all actives have a fitted effect of over 20% in size)
Summary of the method: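 MDA-kb2 breast carcinoma cells stably carrying an MMTV-driven luciferase reporter (AR- and GR-responsive) were seeded and held 5 h at 37C, 0% CO2, then exposed to compounds in DMSO for 16 h. Luminescence was read 30 min after ONE-Glo addition.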

[18] = qHTS assay to identify small molecule antagonists of the androgen receptor (AR) signaling pathway using the MDA cell line - cell viability counter screen (AID 743041; note: nearly all actives have a fitted effect of over 45% in size)
Summary of the method: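 MDA-kb2 AR-luc human breast carcinoma cells (MMTV-luciferase, AR/GR responsive) were treated with compounds plus R1881 agonist for 16 h at 37 °C. Viability was read as CellTiter-Fluor fluorescence in the same wells as the reporter assay.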

[19] = target: Androgen receptor (Homo sapiens) (UniProt P10275); assay: qHTS assay to identify small molecule antagonists of the androgen receptor (AR) signaling pathway using the MDA cell line (AID 743042; note: nearly all actives have a fitted effect of over 55% in size)
Summary of the method: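 MDA-kb2 cells (human breast carcinoma, stably carrying an MMTV-luciferase reporter responsive to AR and GR) were plated at 3,000 cells/well and preincubated 5 hr at 37C, then given compound plus R1881 agonist for 16 h. ONE-Glo luminescence was read.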

[20] = qHTS assay to identify small molecule antagonists of the thyroid receptor (TR) signaling pathway - cell viability counter screen (AID 743064); note: nearly all actives have a fitted effect of over 50% in size
Summary of the method: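 GH3.TRE-Luc rat pituitary cells dosed after 4 hr plating, co-stimulated with T3 at 1 nM final, incubated 23.5 h at 37 C. Viability measured in the same wells by CellTiter-Fluor fluorescence after 30 min further at 37 C.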

Measured: Potency

NC(=O)c1ccccc1
inactive: all assays above

COc1ccc(CN(CCN(C)C)c2ncccn2)cc1
not listed: [16] | [17] | [19]
inactive: all other assays above

O=C1OC(=O)C2CC=CCC12 (centres undefined)
not listed: [16] | [17] | [19]
inactive: all other assays above

CC(C(=O)O)c1ccc2c(c1)Cc1cccnc1O2 (centres undefined)
not listed: [16]
inactive: all other assays above

CC(C)(O)C(=O)O
not listed: [16] | [17] | [19]
inactive: all other assays above

Cc1cccc(C)c1NC(=O)CN1CCCC1
not listed: [15] | [16] | [17] | [19]
inactive: all other assays above

CCC1=C(C)CN(C(=O)NCCc2ccc(S(=O)(=O)NC(=O)NC3CCC(C)CC3)cc2)C1=O (centres undefined)
not listed: [15] | [16]
inactive: all other assays above
